Test [1] is described as follows: ATG_E_Box_CIS: Attagene CIS-FACTORIAL HepG2 Assay for human Enhancer Box (E-box) (AID 2282936). As to conditions: HepG2 E-box cis-reporter transcription, actives raise or lower the signal. In short, it runs like this: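 Multiplexed CIS reporter system in transiently transfected HepG2 cells measures native transcription factor activity. Reporter RNA after 24 h exposure is profiled by RT-PCR-capillary electrophoresis.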

Test [2] can be described thus: ATG_EGR_CIS: Attagene CIS-FACTORIAL HepG2 Assay for human Early Growth Response 1 (EGR1) (AID 2282938). As to conditions: HepG2 Attagene CIS-FACTORIAL EGR reporter mRNA; actives raise or lower the signal. Put shortly:
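Transient transfection of human HepG2 with multiple cis-regulated reporter units, chemical exposure 24 h, total RNA isolated. Reverse transcription, PCR, fluorescent labelling and capillary electrophoresis quantify reporter transcripts; activity fitted bidirectionally against DMSO.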

A short description of test [3]: ATG_M_19_CIS: Attagene CIS-FACTORIAL HepG2 Assay for M19 Transcription Factor (Internal Marker) (AID 2282939). The settings on record: HepG2 Attagene CIS-FACTORIAL M19 internal marker reporter; actives raise or lower the signal. Put shortly: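 Signals come from fluorescence of labelled reporter-specific PCR fragments resolved by capillary electrophoresis, following 24 h treatment of HepG2 cells transfected with cis-promoter reporter units; activity was fitted in both directions relative to DMSO.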

Test [4] in a line: ATG_ERE_CIS: Attagene CIS-FACTORIAL HepG2 Assay for Estrogen Response Element (ERE) (AID 2282940). The settings on record: HepG2 ERE cis-reporter, Attagene RNA transcript; actives raise or lower the signal. Put shortly: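 Fluorescence of capillary-separated, FAM-labelled reporter cDNA fragments indicates reporter mRNA levels in HepG2 cells exposed to chemicals for 24 h. Transient transfection with cis-regulated units; data fitted in both directions against DMSO.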

Test [5] in a line: ATG_Ets_CIS: Attagene CIS-FACTORIAL HepG2 Assay for human Erythroblast Transformation Specific (ETS) (AID 2282941). The settings on record: HepG2 ETS cis-reporter transcription, actives raise or lower the signal. Put shortly:
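Steps: transfect HepG2 with multiple reporter units; treat compound 24 h; isolate RNA, DNase-treat, reverse-transcribe; PCR-amplify, label with 6-FAM, digest with HpaI; separate by capillary electrophoresis. Activity fitted both directions versus DMSO.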

For test [6], the target named is Hepatocyte nuclear factor 3-beta (Homo sapiens) (UniProt Q9Y261). Put plainly: ATG_FoxA2_CIS: Attagene CIS-FACTORIAL HepG2 Assay for human Forkhead box A2 (FOXA2) (AID 2282942). The settings on record: HepG2 cis-reporter transcription factor activity, 24 h; actives raise or lower the signal. In short, it runs like this:
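Transient MRTU transfection of HepG2 liver cells; 24 h treatment; total RNA → oligo(dT) RT → PCR → FAM primer extension → HpaI cut → CE. Bidirectional fit vs DMSO.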

Test [7] in a line: ATG_FoxO_CIS: Attagene CIS-FACTORIAL HepG2 Assay for human Forkhead box O (FoxO) (AID 2282943). The settings on record: HepG2 Attagene cis-reporter, FoxO element, mRNA; actives raise or lower the signal. In short, it runs like this: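 Values reflect reporter mRNA induction or loss in HepG2 cells 24 h post-dosing, fitted bidirectionally with DMSO as negative control and baseline. Detection used RT-PCR and fluorescence capillary electrophoresis.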

A short description of test [8]: ATG_GATA_CIS: Attagene CIS-FACTORIAL HepG2 Assay for human GATA Binding Protein (AID 2282944). As to conditions: HepG2 GATA cis-element reporter, Attagene multiplex mRNA; actives raise or lower the signal. In short, it runs like this: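 After transfecting HepG2 cells with multiple cis-regulated reporter units, chemicals are dosed for 24 h; isolated RNA undergoes RT-PCR and fluorescent labeling before capillary electrophoresis, with activity expressed against DMSO.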

Test [9] in a line: ATG_GLI_CIS: Attagene CIS-FACTORIAL HepG2 Assay for human Zinc Finger Protein GLI1 (AID 2282945). The settings on record: HepG2, Attagene cis-factorial reporter mRNA, GLI element; actives raise or lower the signal. Put shortly:
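HepG2 cells transiently transfected with cis-promoter multiplexed reporter units report endogenous transcription factor activity. After 24 h chemical exposure, reporter mRNA was quantified by RT-PCR, 6-FAM labelling, HpaI digestion and capillary electrophoresis, with bidirectional fitting against DMSO.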

A short description of test [10]: ATG_GRE_CIS: Attagene CIS-FACTORIAL HepG2 Assay for human Glucocorticoid Response Elements (GRE) (AID 2282947). The settings on record: HepG2 GRE cis-reporter, Attagene multiplex mRNA; actives raise or lower the signal. Put shortly:
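Following 24 h chemical exposure of transiently transfected HepG2 cells, total RNA was reverse-transcribed and reporter cDNA amplified, fluorescently labelled and sized by capillary electrophoresis. Signal gain or loss was fitted relative to DMSO vehicle.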

Test [11] can be described thus: ATG_ISRE_CIS: Attagene CIS-FACTORIAL HepG2 Assay for human Interferon Regulatory Factor 1 (IRF1) binding to an Interferon-Stimulated Response Element (ISRE) (AID 2282948). As to conditions: HepG2 ISRE cis-reporter (Attagene), mRNA transcription readout; actives raise or lower the signal. In short, it runs like this:
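Transfected HepG2 (multiple reporter transcription units, cis elements) dosed 24 h. RNA → oligo(dT) RT → PCR → 6-FAM primer extension → HpaI → CE. DMSO = negative control/baseline.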

The nature of test [12]: ATG_M_32_CIS: Attagene CIS-FACTORIAL HepG2 Assay for M32 Transcription Factor (Internal Marker) (AID 2282949).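 Also: background control marker of the multiplexed CIS panel rather than a real target.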 The settings on record: HepG2 Attagene cis-factorial M32 reporter, mRNA; actives raise or lower the signal. In short, it runs like this:
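HepG2 cells transiently transfected with multiplexed cis-regulated reporter units, dosed 24 h. Reporter mRNA quantified by RT-PCR, 6-FAM labelling, HpaI digestion and capillary electrophoresis; bidirectional fit vs DMSO.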

Test [13] in a line: ATG_M_06_CIS: Attagene CIS-FACTORIAL HepG2 Assay for M06 Transcription Factor (Internal Marker) (AID 2282950). The settings on record: HepG2 Attagene CIS-FACTORIAL M06 internal marker reporter; actives raise or lower the signal. Put shortly:
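HepG2 liver cells, 24 h exposure. Reporter transcripts from transfected cis-element constructs quantified by RT-PCR/capillary electrophoresis fluorescence. Bidirectional curve fit against DMSO.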

Test [14] deals with Hypoxia-inducible factor 1-alpha (Homo sapiens) (UniProt Q16665). Put plainly: ATG_HIF1a_CIS: Attagene CIS-FACTORIAL HepG2 Assay for human Hypoxia Inducible Factor 1 (HIF1A) (AID 2282951). The settings on record: HepG2 Attagene cis-factorial HIF1a reporter transcription; actives raise or lower the signal. In short, it runs like this:
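Transient MRTU transfection of human HepG2 liver cells, 24 h compound treatment, then total RNA isolation, oligo(dT) reverse transcription, PCR amplification, fluorescent labelling and capillary electrophoresis of reporter fragments. Gain or loss relative to DMSO.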

Test [15] concerns the target Hepatocyte nuclear factor 6 (Homo sapiens) (UniProt Q9UBC0). The test is described as follows: ATG_HNF6_CIS: Attagene CIS-FACTORIAL HepG2 Assay for human Hepatocyte Nuclear Factor 6 (HNF6) (AID 2282952). As to conditions: HepG2 Attagene cis-factorial HNF6 reporter transcription; actives raise or lower the signal. In short, it runs like this: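 HepG2 cells transiently transfected with cis-element-driven multiplexed reporter units measuring endogenous transcription factor activity. After 24 h exposure, reporter mRNA quantified by RT-PCR, FAM-labelled fragments and capillary electrophoresis; bidirectional fitting versus DMSO.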

For test [16], the target named is Heat shock factor protein 1 (Homo sapiens) (UniProt Q00613). Put plainly: ATG_HSE_CIS: Attagene CIS-FACTORIAL HepG2 Assay for human Heat Shock Transcription Factor 1 (HSE) (AID 2282953). The settings on record: HepG2 HSE cis-reporter, Attagene RNA transcription; actives raise or lower the signal. In short, it runs like this:
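Endogenous transcription factor activity captured via cis-promoter reporter units transfected into HepG2; treatment lasted 24 h. Fluorescence intensity of reporter fragments analysed with bidirectional curve fitting, DMSO baseline.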

The nature of test [17]: ATG_MRE_CIS: Attagene CIS-FACTORIAL HepG2 Assay for human Metal Responsive Element (MRE) (AID 2282954). The settings on record: HepG2 MRE cis-reporter transcription, Attagene multiplex; actives raise or lower the signal. In short, it runs like this:
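Step one: transfect HepG2 with cis-regulated reporter units. Step two: dose 24 h. Step three: isolate RNA, RT-PCR, 6-FAM label, HpaI digest, capillary electrophoresis. Fit bidirectionally to DMSO.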

Test [18] in a line: ATG_PBREM_CIS: Attagene CIS-FACTORIAL HepG2 Assay for human Phenobarbital-responsive Enhancer Module (PBREM) (AID 2282955). The settings on record: HepG2 PBREM cis-reporter, Attagene multiplexed transcription; actives raise or lower the signal. Put shortly: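 Endogenous transcription factors in human liver HepG2 cells drive a PBREM cis-element reporter, whose transcript level after 24 h treatment is quantified by RT-PCR with capillary electrophoresis; activity fitted in both directions against DMSO.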

Test [19] can be described thus: ATG_M_61_CIS: Attagene CIS-FACTORIAL HepG2 Assay for M61 Transcription Factor (Internal Marker) (AID 2282937). As to conditions: HepG2 Attagene CIS-FACTORIAL M61 internal marker reporter; actives raise or lower the signal. Put shortly:
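Human liver HepG2, transient MRTU transfection (cis promoter elements), 24 h compound. Total RNA → oligo(dT) RT → PCR → FAM label → HpaI → CE. Internal background marker; bidirectional fitting, DMSO = baseline.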

For test [20], the target named is Bile acid receptor (Homo sapiens) (UniProt Q96RI1). The test is described as follows: ATG_IR1_CIS: Attagene CIS-FACTORIAL HepG2 Assay for human Nuclear Receptor Subfamily 1 Group H Member 4 (NR1H4), IR1 submotif (AID 2282946). The settings on record: IR1 reporter transcription, actives raise or lower the signal. In short, it runs like this:
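Transient MRTU transfection, HepG2; 24 h dosing; RNA → RT-PCR → 6-FAM primer extension → HpaI digest → capillary electrophoresis fluorescence. Gain/loss of signal fitted relative to DMSO.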

Calls of active or inactive are those of the source. The calls were made as follows: active = hit-call score of the fitted dose curve at least 0.9, where 1 is the maximum; inactive = score below 0.9.

Chain of Hypoxia-inducible factor 1-alpha (Homo sapiens) (Q16665 whole entry, looked up, the tested form may be a part): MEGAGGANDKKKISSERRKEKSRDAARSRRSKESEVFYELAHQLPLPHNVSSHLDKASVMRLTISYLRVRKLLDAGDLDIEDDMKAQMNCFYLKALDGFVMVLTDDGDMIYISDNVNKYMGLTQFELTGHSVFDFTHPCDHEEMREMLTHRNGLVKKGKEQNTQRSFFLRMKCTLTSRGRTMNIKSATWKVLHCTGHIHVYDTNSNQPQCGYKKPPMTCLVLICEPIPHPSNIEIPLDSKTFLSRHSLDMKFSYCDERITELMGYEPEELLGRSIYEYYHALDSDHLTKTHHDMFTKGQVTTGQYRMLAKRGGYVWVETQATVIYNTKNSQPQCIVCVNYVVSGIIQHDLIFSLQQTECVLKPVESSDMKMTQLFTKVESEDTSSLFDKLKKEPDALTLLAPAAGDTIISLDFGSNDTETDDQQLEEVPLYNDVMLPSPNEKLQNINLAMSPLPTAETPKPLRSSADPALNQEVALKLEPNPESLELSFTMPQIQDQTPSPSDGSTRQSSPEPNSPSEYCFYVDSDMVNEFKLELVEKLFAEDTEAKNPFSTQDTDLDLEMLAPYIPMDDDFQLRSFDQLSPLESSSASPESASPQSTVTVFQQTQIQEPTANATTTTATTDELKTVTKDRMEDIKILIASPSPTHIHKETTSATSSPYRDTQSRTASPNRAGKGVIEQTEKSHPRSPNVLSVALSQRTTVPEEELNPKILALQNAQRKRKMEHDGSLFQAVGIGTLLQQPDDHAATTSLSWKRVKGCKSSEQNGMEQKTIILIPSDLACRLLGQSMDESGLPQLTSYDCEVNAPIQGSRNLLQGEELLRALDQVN
Chain of Heat shock factor protein 1 (Homo sapiens) (Q00613 whole entry, looked up, the tested form may be a part): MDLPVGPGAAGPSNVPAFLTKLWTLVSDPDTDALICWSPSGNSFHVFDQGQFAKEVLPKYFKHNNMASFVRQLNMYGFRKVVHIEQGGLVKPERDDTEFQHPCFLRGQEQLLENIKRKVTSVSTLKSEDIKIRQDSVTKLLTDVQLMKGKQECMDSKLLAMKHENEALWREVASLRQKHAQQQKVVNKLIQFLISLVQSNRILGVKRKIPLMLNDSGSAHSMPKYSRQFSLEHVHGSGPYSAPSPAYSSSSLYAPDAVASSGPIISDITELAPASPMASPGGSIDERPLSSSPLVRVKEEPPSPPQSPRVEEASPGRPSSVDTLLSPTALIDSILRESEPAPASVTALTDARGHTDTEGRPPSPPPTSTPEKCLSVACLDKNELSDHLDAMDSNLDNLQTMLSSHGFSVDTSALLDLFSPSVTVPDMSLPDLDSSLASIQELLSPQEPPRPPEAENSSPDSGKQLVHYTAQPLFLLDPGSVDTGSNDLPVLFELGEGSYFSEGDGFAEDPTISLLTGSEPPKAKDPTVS
Chain of Hepatocyte nuclear factor 3-beta (Homo sapiens) (Q9Y261 whole entry, looked up): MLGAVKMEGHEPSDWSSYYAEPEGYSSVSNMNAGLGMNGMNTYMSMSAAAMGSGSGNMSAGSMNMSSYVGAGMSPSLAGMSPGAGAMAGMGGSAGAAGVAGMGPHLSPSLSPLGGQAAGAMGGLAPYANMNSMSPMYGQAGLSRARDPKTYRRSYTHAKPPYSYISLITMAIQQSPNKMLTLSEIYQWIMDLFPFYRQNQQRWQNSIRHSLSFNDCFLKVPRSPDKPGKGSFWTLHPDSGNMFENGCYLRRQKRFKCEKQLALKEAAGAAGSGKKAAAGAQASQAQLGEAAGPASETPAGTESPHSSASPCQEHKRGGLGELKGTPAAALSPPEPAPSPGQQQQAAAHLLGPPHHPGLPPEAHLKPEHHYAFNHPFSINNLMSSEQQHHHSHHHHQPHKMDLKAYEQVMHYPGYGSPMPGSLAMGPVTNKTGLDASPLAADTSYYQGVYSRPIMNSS
Chain of Hepatocyte nuclear factor 6 (Homo sapiens) (Q9UBC0 whole entry, looked up, the tested form may be a part): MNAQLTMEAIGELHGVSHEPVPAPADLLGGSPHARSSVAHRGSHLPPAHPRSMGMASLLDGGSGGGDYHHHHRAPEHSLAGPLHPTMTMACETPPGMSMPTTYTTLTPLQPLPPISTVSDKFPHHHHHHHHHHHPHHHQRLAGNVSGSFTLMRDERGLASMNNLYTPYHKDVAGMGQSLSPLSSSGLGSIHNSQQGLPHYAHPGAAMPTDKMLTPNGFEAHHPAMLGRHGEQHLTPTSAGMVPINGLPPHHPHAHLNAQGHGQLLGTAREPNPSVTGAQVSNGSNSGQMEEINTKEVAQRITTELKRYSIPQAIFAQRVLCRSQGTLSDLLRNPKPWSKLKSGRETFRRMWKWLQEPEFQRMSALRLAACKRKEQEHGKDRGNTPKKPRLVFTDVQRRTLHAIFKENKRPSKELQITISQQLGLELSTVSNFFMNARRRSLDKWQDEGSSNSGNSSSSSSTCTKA
Chain of Bile acid receptor (Homo sapiens) (Q96RI1 whole entry, looked up): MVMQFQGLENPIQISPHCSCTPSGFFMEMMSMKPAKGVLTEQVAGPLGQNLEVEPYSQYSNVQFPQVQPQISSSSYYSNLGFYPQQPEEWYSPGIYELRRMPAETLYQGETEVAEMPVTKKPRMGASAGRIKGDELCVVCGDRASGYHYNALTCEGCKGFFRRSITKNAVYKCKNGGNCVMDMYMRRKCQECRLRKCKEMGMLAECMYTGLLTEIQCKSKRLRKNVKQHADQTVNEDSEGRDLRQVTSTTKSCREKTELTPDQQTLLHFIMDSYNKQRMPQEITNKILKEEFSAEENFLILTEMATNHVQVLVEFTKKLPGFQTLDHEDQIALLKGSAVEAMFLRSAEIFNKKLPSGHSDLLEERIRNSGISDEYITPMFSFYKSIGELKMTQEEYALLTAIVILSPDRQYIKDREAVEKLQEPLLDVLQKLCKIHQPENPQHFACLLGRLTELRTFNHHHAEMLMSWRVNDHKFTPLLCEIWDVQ

In the case of `Cc1ccc2c(c1)C(=O)c1ccccc1C2=O`, the result in test [1], in test [2], in test [3], in test [5], in test [6] and in test [7] was inactive. Further, the call in test [8], in [9], in [10], in test [11], in test [12] and in test [13] was inactive. In addition, the compound was classed as inactive in test [14], in test [15], in [16], in [17] and in test [18]. The AC50 in test [4] is 12.2 µM (active).

For `ON(Cc1ccccc1)Cc1ccccc1`, the outcome in test [1], in test [19], in test [2], in [3], in test [5] and in [6] was inactive. For the same compound, the compound was classed as inactive in test [7], in [9], in [10], in test [11], in test [12] and in test [13]. For the same compound, the outcome in test [14], in test [15], in test [17] and in test [18] was inactive.

As to `NC(CO)(CO)CO`, the outcome in [1], in [2], in test [3], in [5], in [6] and in test [7] was inactive. In addition, the outcome in test [8], in test [9], in test [10], in test [11], in test [12] and in [13] was inactive. Moreover, the result in test [14], in [15], in test [16], in [17] and in [18] was inactive.

Take `Cc1ccc(OC(=O)CC(C)C)cc1`: the outcome in [1], in test [2], in [3], in test [5], in test [6] and in test [7] was inactive. For the same compound, the result in test [8], in test [9], in test [10], in [12], in test [13] and in [14] was inactive. Also, the outcome in test [15], in test [16], in [17] and in test [18] was inactive.

Consider `CC(=O)OC1C2(C)CCC(C2)C1(C)C` (stereo not given), for which the result in [1], in test [2], in [3], in test [4], in test [5] and in test [6] was inactive. The call in [7], in test [8], in test [9], in test [20], in test [10] and in test [11] was inactive. For the same compound, the compound was called inactive in [12], in [13], in test [14], in test [15], in test [16] and in test [17].

As for `Oc1ccc(Cl)cc1Cc1cc(Cl)ccc1O`, the result in test [1], in [3], in test [6], in test [7], in test [8] and in test [9] was inactive. The outcome in [10], in [11], in test [12], in [13], in test [15] and in [16] was inactive. For the same compound, the result in test [18] was inactive. For the same compound, the AC50 in [2] was 8.39 µM (active); in test [4], 3.04 µM (active); in test [5], 6.68 µM (active); in [20] it was 11.1 µM (active); in [14] it was 11.1 µM (active); in [17] it was 11.1 µM (active).

With `CC(C)c1ccc2cc(C(C)C)ccc2c1`, the result in test [1], in test [2], in [3], in test [4], in [5] and in test [6] was inactive. In addition, the outcome in test [7], in test [9], in [10], in test [11], in test [12] and in test [13] was inactive. Moreover, the outcome in [14], in [15], in [16] and in [17] was inactive.

The values above are taken from PubChem BioAssay (EPA / NIEHS).
